Source: PubChem BioAssay (NCATS)
Records with an inconclusive call do not appear. The source made the active and inactive calls. Calls follow the shape of the dose curve; as a rule, active = well fitted inhibition curve with a large enough effect; inconclusive = small, poorly fitted or top-dose-only effect; inactive = flat fitted curve, though single readings scatter. Where a SMILES comes first, the peptide text is derived from it.

Key:
[1] = system: NIH3T3; assay: Cytotoxic Profiling of Annotated Libraries Using Quantitative High-Throughput Screening (AID 1296008); conditions: Five cell lines viability, CellTiter-Glo ATP luminescence, 48-72 h; max response: active compounds read low
How it was run: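 Cytotoxicity was measured as CellTiter-Glo ATP luminescence, read after 10 min at room temperature. Compound treatment of the cells lasted 48 or 72 hr at 37 degrees Celsius in a qHTS format.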

[2] = system: MCC-13; assay: qHTS assay to identify novel small-molecules to repurpose for Merkel cell carcinoma treatment (AID 1296009); conditions: MCC and control cell lines, CellTiter-Glo viability, 72 h; series mostly up to 46 µM
How it was run: (§1)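 After compound transfer in DMSO, plates were kept 72 hr at 37 degree celsius. Luminescent ATP signal from CellTiter-Glo served as viability measure, normalized against DMSO and no-cell controls.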

[3] = system: MCC-26; assay: as above; conditions: MCC and control cell lines, CellTiter-Glo viability, 72 h; series mostly up to 46 µM
How it was run: as §1

[4] = system: MKL-1; assay: as above; conditions: MCC and control cell lines, CellTiter-Glo viability, 72 h; series mostly up to 46 µM
How it was run: as §1

[5] = system: MKL-2; assay: as above; conditions: MCC and control cell lines, CellTiter-Glo viability, 72 h; series mostly up to 46 µM
How it was run: as §1

[6] = system: UISO; assay: as above; conditions: MCC and control cell lines, CellTiter-Glo viability, 72 h; series mostly up to 46 µM
How it was run: as §1

[7] = system: WaGa; assay: as above; conditions: MCC and control cell lines, CellTiter-Glo viability, 72 h; series mostly up to 46 µM
How it was run: as §1
% is scaled to controls: 0 for no effect and ±100 for the full control effect; potency is read from the fitted curve at half-maximal effect.
Also: nearly all actives have a fitted effect of over 60% in size.

Cc1cc2nc3ccc(=[N+](C)C)cc-3sc2cc1N
active: Potency [1] 10.6 µM | Potency [2] 2.99 µM | Potency [3] 11.9 µM | Potency [4] 0.596 µM | Potency [5] 0.531 µM | Potency [6] 1.68 µM | Potency [7] 0.668 µM

Nc1c(NC/C=C\COc2cc(CN3CCCCC3)ccn2)c(=O)c1=O
inactive: max response [1] 0.202% | Potency [2] | Potency [3] | Potency [4] | Potency [5] | Potency [6] | Potency [7]

Nc1nnnn1-c1ccccc1
inactive: max response [1] -4.79% | Potency [2] | Potency [3] | Potency [4] | Potency [5] | Potency [6] | Potency [7]

Brc1ccccc1-c1ccccc1
inactive: max response [1] -3.48% | Potency [2] | Potency [3] | Potency [4] | Potency [5] | Potency [6] | Potency [7]

C[C@H]1C[C@H](O)c2ccsc2S1(=O)=O
inactive: max response [1] 1.66% | Potency [2] | Potency [3] | Potency [4] | Potency [5] | Potency [6] | Potency [7]

CC(=O)OCC(=O)[C@@]1(O)CCC2C3CCC4=CC(=O)CC[C@]4(C)C3[C@@H](O)C[C@@]21C (stereo partly specified)
inactive: max response [1] 0.645% | Potency [2] | Potency [3] | Potency [4] | Potency [5] | Potency [6] | Potency [7]

CC1c2ccccc2CN1NC(=O)c1ccc(Cl)c(S(N)(=O)=O)c1 (stereo unspecified)
inactive: max response [1] 2.57% | Potency [2] | Potency [3] | Potency [4] | Potency [5] | Potency [6] | Potency [7]

CC1(C)O[C@@H]2C[C@H]3[C@@H]4C[C@H](F)C5=CC(=O)C=C[C@]5(C)[C@@]4(F)[C@@H](O)C[C@]3(C)[C@]2(C(=O)CO)O1
inactive: max response [1] -12.6% | Potency [2] | Potency [3] | Potency [4] | Potency [5] | Potency [6] | Potency [7]

CC(C)C(C)(C)C(C)(C)C(C)(C)S
inactive: max response [1] -4.3% | Potency [2] | Potency [3] | Potency [4] | Potency [5] | Potency [6] | Potency [7]

c1ccc2occc2c1
inactive: max response [1] -3.85% | Potency [2] | Potency [3] | Potency [4] | Potency [5] | Potency [6] | Potency [7]

CNC[C@H](O)[C@@H](O)[C@H](O)[C@H](O)CO
inactive: max response [1] 1.64% | Potency [2] | Potency [3] | Potency [4] | Potency [5] | Potency [6] | Potency [7]

CN1[C@@H]2CC[C@H]1CC(NC(=O)n1c(=O)[nH]c3ccccc31)C2 (stereo partly specified)
inactive: max response [1] 1.08% | Potency [2] | Potency [3] | Potency [4] | Potency [5] | Potency [6] | Potency [7]

CC(C)(C)C1CCC(CC2=C(O)c3ccccc3C(=O)C2=O)CC1 (stereo unspecified)
inactive: max response [1] -2.94% | Potency [2] | Potency [3] | Potency [4] | Potency [5] | Potency [7]

Cc1ccc2c(Cl)cc(Cl)c(O)c2n1
inactive: max response [1] 2.93% | Potency [2] | Potency [3] | Potency [4] | Potency [5] | Potency [6] | Potency [7]

CC(=O)N[C@@H](CO)C(=O)N[C@@H](CC(=O)O)C(=O)N[C@@H](CCCCN)C(=O)N1CCC[C@H]1C(=O)O (Ac-SDKP-OH)
inactive: max response [1] -0.894% | Potency [2] | Potency [3] | Potency [4] | Potency [5] | Potency [6] | Potency [7]

C/C(=N\O)[C@@H](C)NCC(C)(C)CN[C@H](C)/C(C)=N/O
inactive: max response [1] -0.119% | Potency [2] | Potency [3] | Potency [4] | Potency [5] | Potency [6] | Potency [7]

CCCN(CCC)C(=O)C(CCC(=O)OCCCN1CCN(CCOC(=O)Cc2c(C)n(C(=O)c3ccc(Cl)cc3)c3ccc(OC)cc23)CC1)NC(=O)c1ccccc1 (stereo unspecified)
inactive: max response [1] 1.41% | Potency [2] | Potency [3] | Potency [4] | Potency [6]

CO/N=C(/C(=O)N[C@@H]1C(=O)N2C(C(=O)O)=C(Cn3nnc(C)n3)CS[C@H]12)c1csc(N)n1
inactive: max response [1] 2.67% | Potency [2] | Potency [3] | Potency [4] | Potency [5] | Potency [6] | Potency [7]

NC(=O)NS(=O)(=O)c1ccc(Cl)cc1
inactive: max response [1] -2.72% | Potency [2] | Potency [3] | Potency [4] | Potency [5] | Potency [6] | Potency [7]

CC1CC(=O)NN=C1c1ccc(NCC(C)(C)NCC(O)COc2cc(Cl)ccc2C#N)cc1 (stereo unspecified)
inactive: max response [1] -20.4% | Potency [2] | Potency [3] | Potency [4] | Potency [5] | Potency [6] | Potency [7]

CC[N+](CC)(CC)CCOC(=O)C(C1CCCC1)C1CCCC1
active: Potency [4] 11.9 µM | Potency [5] 5.96 µM | Potency [7] 9.44 µM
inactive: max response [1] -5.66% | Potency [2] | Potency [3]

CCCCCCCCCCCCCCCCCCN(C)C
inactive: max response [1] 0.657% | Potency [2] | Potency [3] | Potency [4] | Potency [5] | Potency [6] | Potency [7]

CN1CCC(N(Cc2cccs2)c2ccccc2)CC1
inactive: max response [1] -5.48% | Potency [2] | Potency [3] | Potency [4] | Potency [5] | Potency [7]
